# Measurements from paper PMC11062922 (Nature Chemical Biology, 2023).
# Read-outs that look alike come from different tables or passages of the source.
# How the values were obtained:
# [1] = system: IKBKE; conditions: read-out: apparent Kd, n = 1
# [2] = system: NUAK1; conditions: read-out: apparent Kd, n = 1
# [3] = compound concentrations:100 nM and 1000 nM (sheet 'Lestaurtinib' of Supplementary Table 1),run:Lestaurtinib_02364_R2,Plate:MR002
# [4] = compound concentrations:100 nM and 1000 nM (sheet 'Lestaurtinib' of Supplementary Table 1),run:Lestaurtinib_02364_R3,Plate:MR002
# [5] = compound concentrations:100 nM and 1000 nM (sheet 'Lestaurtinib' of Supplementary Table 1),run:Lestaurtinib_02367_R1,Plate:MR003
# [6] = compound concentrations:100 nM and 1000 nM (sheet 'Lestaurtinib' of Supplementary Table 1),run:Lestaurtinib_02381_R1,Plate:MR004
# [7] = compound concentrations:100 nM and 1000 nM (sheet 'Lestaurtinib' of Supplementary Table 1),run:Lestaurtinib_02437_R1,Plate:MR007
# [8] = compound concentrations:100 nM and 1000 nM (sheet 'Lestaurtinib' of Supplementary Table 1),run:Lestaurtinib_02437_R2,Plate:MR007
# [9] = compound concentrations:100 nM and 1000 nM (sheet 'Lestaurtinib' of Supplementary Table 1),run:Lestaurtinib_02438_R1,Plate:MR008
# [10] = compound concentrations:100 nM and 1000 nM (sheet 'Lestaurtinib' of Supplementary Table 1),run:Lestaurtinib_02438_R2,Plate:MR008
# [11] = compound concentrations:100 nM and 1000 nM (sheet 'Lestaurtinib' of Supplementary Table 1),run:Lestaurtinib_02443_R2,Plate:MR009
# [12] = compound concentrations:100 nM and 1000 nM (sheet 'Lestaurtinib' of Supplementary Table 1),run:Lestaurtinib_02482_R1,Plate:MR011
# [13] = compound concentrations:100 nM and 1000 nM (sheet 'Lestaurtinib' of Supplementary Table 1),run:Lestaurtinib_02482_R3,Plate:MR011
# [14] = compound concentrations:100 nM and 1000 nM (sheet 'Lestaurtinib' of Supplementary Table 1),run:Lestaurtinib_02487_R2,Plate:MR012
substance,measurement,setting,value
Lestaurtinib,potency estimated from few doses,"[1]; compound concentrations:100 nM and 1000 nM (sheet 'Lestaurtinib' of Supplementary Table 1),run:Lestaurtinib_02364_R1,Plate:MR002",0.769 µM
same,potency estimated from few doses,[1]; [3],0.896 µM
same,potency estimated from few doses,[1]; [4],0.647 µM
same,potency estimated from few doses,[1]; [5],0.711 µM
same,potency estimated from few doses,"[1]; compound concentrations:100 nM and 1000 nM (sheet 'Lestaurtinib' of Supplementary Table 1),run:Lestaurtinib_02367_R2,Plate:MR003",0.972 µM
same,potency estimated from few doses,[1]; [6],0.695 µM
same,potency estimated from few doses,"[1]; compound concentrations:100 nM and 1000 nM (sheet 'Lestaurtinib' of Supplementary Table 1),run:Lestaurtinib_02381_R2,Plate:MR004",0.551 µM
same,potency estimated from few doses,"[1]; compound concentrations:100 nM and 1000 nM (sheet 'Lestaurtinib' of Supplementary Table 1),run:Lestaurtinib_02381_R3,Plate:MR004",0.713 µM
same,potency estimated from few doses,"[1]; compound concentrations:100 nM and 1000 nM (sheet 'Lestaurtinib' of Supplementary Table 1),run:Lestaurtinib_02407_R3,Plate:MR005",0.883 µM
same,potency estimated from few doses,"[1]; compound concentrations:100 nM and 1000 nM (sheet 'Lestaurtinib' of Supplementary Table 1),run:Lestaurtinib_02422_R3,Plate:MR006",0.976 µM
same,potency estimated from few doses,[1]; [7],0.554 µM
same,potency estimated from few doses,[1]; [8],0.807 µM
same,potency estimated from few doses,"[1]; compound concentrations:100 nM and 1000 nM (sheet 'Lestaurtinib' of Supplementary Table 1),run:Lestaurtinib_02437_R3,Plate:MR007",0.0712 µM
same,potency estimated from few doses,[1]; [9],0.861 µM
same,potency estimated from few doses,[1]; [10],0.834 µM
same,potency estimated from few doses,"[1]; compound concentrations:100 nM and 1000 nM (sheet 'Lestaurtinib' of Supplementary Table 1),run:Lestaurtinib_02443_R1,Plate:MR009",0.745 µM
same,potency estimated from few doses,[1]; [11],0.713 µM
same,potency estimated from few doses,[1]; [12],1.13 µM
same,potency estimated from few doses,[1]; [13],0.627 µM
same,potency estimated from few doses,[1]; [14],1.15 µM
same,potency estimated from few doses,"[1]; compound concentrations:100 nM and 1000 nM (sheet 'Lestaurtinib' of Supplementary Table 1),run:Lestaurtinib_02487_R3,Plate:MR012",0.756 µM
same,potency estimated from few doses,"[1]; compound concentrations:100 nM and 1000 nM (sheet 'Lestaurtinib' of Supplementary Table 1),run:Lestaurtinib_02496_R1,Plate:MR013",0.71 µM
same,potency estimated from few doses,"[1]; compound concentrations:100 nM and 1000 nM (sheet 'Lestaurtinib' of Supplementary Table 1),run:Lestaurtinib_02496_R2,Plate:MR013",0.695 µM
same,potency estimated from few doses,"[1]; compound concentrations:100 nM and 1000 nM (sheet 'Lestaurtinib' of Supplementary Table 1),run:Lestaurtinib_02566_R1,Plate:MR014",0.877 µM
same,potency estimated from few doses,"[1]; compound concentrations:100 nM and 1000 nM (sheet 'Lestaurtinib' of Supplementary Table 1),run:Lestaurtinib_02572_R1,Plate:MR015",0.756 µM
same,potency estimated from few doses,"[1]; compound concentrations:100 nM and 1000 nM (sheet 'Lestaurtinib' of Supplementary Table 1),run:Lestaurtinib_02572_R2,Plate:MR015",0.857 µM
same,potency estimated from few doses,"[1]; compound concentrations:100 nM and 1000 nM (sheet 'Lestaurtinib' of Supplementary Table 1),run:Lestaurtinib_02572_R3,Plate:MR015",0.855 µM
same,potency estimated from few doses,"[1]; compound concentrations:100 nM and 1000 nM (sheet 'Lestaurtinib' of Supplementary Table 1),run:Lestaurtinib_02577_R1,Plate:MR016",0.799 µM
same,potency estimated from few doses,"[1]; compound concentrations:100 nM and 1000 nM (sheet 'Lestaurtinib' of Supplementary Table 1),run:Lestaurtinib_02577_R2,Plate:MR016",0.785 µM
same,potency estimated from few doses,"[1]; compound concentrations:100 nM and 1000 nM (sheet 'Lestaurtinib' of Supplementary Table 1),run:Lestaurtinib_02577_R3,Plate:MR016",0.713 µM
same,potency estimated from few doses,"[1]; compound concentrations:100 nM and 1000 nM (sheet 'Lestaurtinib' of Supplementary Table 1),run:Lestaurtinib_02584_R2,Plate:MR017",0.744 µM
same,potency estimated from few doses,"[1]; compound concentrations:100 nM and 1000 nM (sheet 'Lestaurtinib' of Supplementary Table 1),run:Lestaurtinib_02584_R3,Plate:MR017",0.935 µM
same,potency estimated from few doses,"[1]; compound concentrations:100 nM and 1000 nM (sheet 'Lestaurtinib' of Supplementary Table 1),run:Lestaurtinib_02601_R3,Plate:MR018",0.796 µM
same,potency estimated from few doses,"[1]; compound concentrations:100 nM and 1000 nM (sheet 'Lestaurtinib' of Supplementary Table 1),run:Lestaurtinib_02606_R1,Plate:MR019",0.995 µM
same,potency estimated from few doses,"[1]; compound concentrations:100 nM and 1000 nM (sheet 'Lestaurtinib' of Supplementary Table 1),run:Lestaurtinib_02624_R2,Plate:MR020",0.729 µM
same,potency estimated from few doses,"[1]; compound concentrations:100 nM and 1000 nM (sheet 'Lestaurtinib' of Supplementary Table 1),run:Lestaurtinib_02624_R3,Plate:MR020",0.787 µM
same,potency estimated from few doses,"[1]; compound concentrations:100 nM and 1000 nM (sheet 'Lestaurtinib' of Supplementary Table 1),run:Lestaurtinib_02724_R1,Plate:MR021",0.731 µM
same,potency estimated from few doses,"[1]; compound concentrations:100 nM and 1000 nM (sheet 'Lestaurtinib' of Supplementary Table 1),run:Lestaurtinib_02724_R2,Plate:MR021",0.809 µM
same,potency estimated from few doses,"[1]; compound concentrations:100 nM and 1000 nM (sheet 'Lestaurtinib' of Supplementary Table 1),run:Lestaurtinib_02724_R3,Plate:MR021",0.582 µM
same,potency estimated from few doses,"[1]; compound concentrations:100 nM and 1000 nM (sheet 'Lestaurtinib' of Supplementary Table 1),run:Lestaurtinib_02741_R1,Plate:MR023",0.782 µM
same,potency estimated from few doses,"[1]; compound concentrations:100 nM and 1000 nM (sheet 'Lestaurtinib' of Supplementary Table 1),run:Lestaurtinib_02741_R2,Plate:MR023",0.81 µM
same,potency estimated from few doses,"[1]; compound concentrations:100 nM and 1000 nM (sheet 'Lestaurtinib' of Supplementary Table 1),run:Lestaurtinib_02741_R3,Plate:MR023",0.965 µM
same,potency estimated from few doses,"[1]; compound concentrations:100 nM and 1000 nM (sheet 'Lestaurtinib' of Supplementary Table 1),run:Lestaurtinib_02748_R1,Plate:MR024",0.505 µM
same,potency estimated from few doses,"[1]; compound concentrations:100 nM and 1000 nM (sheet 'Lestaurtinib' of Supplementary Table 1),run:Lestaurtinib_02748_R3,Plate:MR024",0.81 µM
same,potency estimated from few doses,"[1]; compound concentrations:100 nM and 1000 nM (sheet 'Lestaurtinib' of Supplementary Table 1),run:Lestaurtinib_02752_R1,Plate:MR025",0.783 µM
same,potency estimated from few doses,"[1]; compound concentrations:100 nM and 1000 nM (sheet 'Lestaurtinib' of Supplementary Table 1),run:Lestaurtinib_02752_R2,Plate:MR025",0.786 µM
same,potency estimated from few doses,"[1]; compound concentrations:100 nM and 1000 nM (sheet 'Lestaurtinib' of Supplementary Table 1),run:Lestaurtinib_02752_R3,Plate:MR025",0.596 µM
same,potency estimated from few doses,"[1]; compound concentrations:100 nM and 1000 nM (sheet 'Lestaurtinib' of Supplementary Table 1),run:Lestaurtinib_02765_R1,Plate:MR026",0.86 µM
same,potency estimated from few doses,"[1]; compound concentrations:100 nM and 1000 nM (sheet 'Lestaurtinib' of Supplementary Table 1),run:Lestaurtinib_02765_R3,Plate:MR026",0.731 µM
same,potency estimated from few doses,"[1]; compound concentrations:100 nM and 1000 nM (sheet 'Lestaurtinib' of Supplementary Table 1),run:Lestaurtinib_02768_R1,Plate:MR028",0.686 µM
same,potency estimated from few doses,"[1]; compound concentrations:100 nM and 1000 nM (sheet 'Lestaurtinib' of Supplementary Table 1),run:Lestaurtinib_02768_R2,Plate:MR028",0.82 µM
same,potency estimated from few doses,"[1]; compound concentrations:100 nM and 1000 nM (sheet 'Lestaurtinib' of Supplementary Table 1),run:Lestaurtinib_02768_R3,Plate:MR028",0.628 µM
same,potency estimated from few doses,"[1]; compound concentrations:100 nM and 1000 nM (sheet 'Lestaurtinib' of Supplementary Table 1),run:Lestaurtinib_02795_R1,Plate:MR022",0.874 µM
same,potency estimated from few doses,"[1]; compound concentrations:100 nM and 1000 nM (sheet 'Lestaurtinib' of Supplementary Table 1),run:Lestaurtinib_02795_R3,Plate:MR022",1.21 µM
same,potency estimated from few doses,"[1]; compound concentrations:100 nM and 1000 nM (sheet 'Lestaurtinib' of Supplementary Table 1),run:Lestaurtinib_02802_R3,Plate:MR029",0.831 µM
same,potency estimated from few doses,"[1]; compound concentrations:100 nM and 1000 nM (sheet 'Lestaurtinib' of Supplementary Table 1),run:Lestaurtinib_02896_R1,Plate:MR030",0.749 µM
same,potency estimated from few doses,"[1]; compound concentrations:100 nM and 1000 nM (sheet 'Lestaurtinib' of Supplementary Table 1),run:Lestaurtinib_02896_R3,Plate:MR030",0.608 µM
same,potency estimated from few doses,"[1]; compound concentrations:100 nM and 1000 nM (sheet 'Lestaurtinib' of Supplementary Table 1),run:Lestaurtinib_03172_R2,Plate:MR031",0.814 µM
same,potency estimated from few doses,"[1]; compound concentrations:100 nM and 1000 nM (sheet 'Lestaurtinib' of Supplementary Table 1),run:Lestaurtinib_03172_R3,Plate:MR031",0.662 µM
same,potency estimated from few doses,"[1]; compound concentrations:100 nM and 1000 nM (sheet 'Lestaurtinib' of Supplementary Table 1),run:Lestaurtinib_03252_R1,Plate:MR032",0.804 µM
same,potency estimated from few doses,"[1]; compound concentrations:100 nM and 1000 nM (sheet 'Lestaurtinib' of Supplementary Table 1),run:Lestaurtinib_03260_R1,Plate:MR033",1.21 µM
same,potency estimated from few doses,"[1]; compound concentrations:100 nM and 1000 nM (sheet 'Lestaurtinib' of Supplementary Table 1),run:Lestaurtinib_03260_R3,Plate:MR033",0.943 µM
same,potency estimated from few doses,"[2]; compound concentrations:100 nM and 1000 nM (sheet 'Lestaurtinib' of Supplementary Table 1),run:Lestaurtinib_02339_R1,Plate:MR001",0.0945 µM
same,potency estimated from few doses,"[2]; compound concentrations:100 nM and 1000 nM (sheet 'Lestaurtinib' of Supplementary Table 1),run:Lestaurtinib_02339_R2,Plate:MR001",0.0556 µM
same,potency estimated from few doses,[2]; [3],0.0623 µM
same,potency estimated from few doses,[2]; [4],0.0661 µM
same,potency estimated from few doses,[2]; [5],0.0513 µM
same,potency estimated from few doses,"[2]; compound concentrations:100 nM and 1000 nM (sheet 'Lestaurtinib' of Supplementary Table 1),run:Lestaurtinib_02367_R3,Plate:MR003",0.078 µM
same,potency estimated from few doses,[2]; [6],0.0859 µM
same,potency estimated from few doses,"[2]; compound concentrations:100 nM and 1000 nM (sheet 'Lestaurtinib' of Supplementary Table 1),run:Lestaurtinib_02407_R1,Plate:MR005",0.124 µM
same,potency estimated from few doses,"[2]; compound concentrations:100 nM and 1000 nM (sheet 'Lestaurtinib' of Supplementary Table 1),run:Lestaurtinib_02407_R2,Plate:MR005",0.2 µM
same,potency estimated from few doses,"[2]; compound concentrations:100 nM and 1000 nM (sheet 'Lestaurtinib' of Supplementary Table 1),run:Lestaurtinib_02422_R1,Plate:MR006",0.0695 µM
same,potency estimated from few doses,[2]; [7],0.0898 µM
same,potency estimated from few doses,[2]; [8],0.113 µM
same,potency estimated from few doses,[2]; [9],0.0943 µM
same,potency estimated from few doses,[2]; [10],0.0825 µM
same,potency estimated from few doses,[2]; [11],0.163 µM
same,potency estimated from few doses,"[2]; compound concentrations:100 nM and 1000 nM (sheet 'Lestaurtinib' of Supplementary Table 1),run:Lestaurtinib_02473_R1,Plate:MR010",0.093 µM
same,potency estimated from few doses,"[2]; compound concentrations:100 nM and 1000 nM (sheet 'Lestaurtinib' of Supplementary Table 1),run:Lestaurtinib_02473_R2,Plate:MR010",0.0568 µM
same,potency estimated from few doses,[2]; [12],0.115 µM
same,potency estimated from few doses,"[2]; compound concentrations:100 nM and 1000 nM (sheet 'Lestaurtinib' of Supplementary Table 1),run:Lestaurtinib_02482_R2,Plate:MR011",0.0744 µM
same,potency estimated from few doses,[2]; [13],0.0873 µM
same,potency estimated from few doses,"[2]; compound concentrations:100 nM and 1000 nM (sheet 'Lestaurtinib' of Supplementary Table 1),run:Lestaurtinib_02487_R1,Plate:MR012",0.0604 µM
same,potency estimated from few doses,[2]; [14],0.0997 µM
